Measurements taken from PubChem BioAssay AID623868 (Vanderbilt High Throughput Screening Facility, 2012).
The campaign covered roughly 2,100 compounds. About 760 (36%) were called active. The list is a sample of the results. A number with no mark means an inactive call.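 How the source made its calls: active means thallium-flux fluorescence traces judged by eye to show enhanced or reduced glutamate response, manual score 1 or -1, so both directions (some results past the limit were not filed as active); inactive means the rest, including fluorescent or raised-baseline compounds.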

Assay: thallium influx changes without GIRK channels – cell-based, HEK-293 rmGlu8, no GIRK, thallium flux, counter-screen for GIRK activator project, confirmation (AID 623868);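 further: extra codes mark interference with 3 for fluorescent and 4 for baseline rise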
Details: thallium flux fluorescence, at 10 µM, actives lie on both sides, codes: 1 enhancer, -1 blocker, 0 none, thallium stimulus containing EC20 glutamate

Row | Structure (SMILES) | manual score
1 | CCCOc1ccc(NCC(=O)Nc2ccc(C)cc2C)cc1 | 0
2 | COc1cc(CNCCc2c[nH]c3ccccc23)ccc1OCc1ccc(F)cc1 | 0
3 | Cc1ccc2c(c1)N(CC(=O)N(Cc1ccccn1)Cc1ccco1)C(=O)C(C(C)C)O2 (stereo not drawn) | 0
4 | O=c1c(O)c(-c2cccs2)oc2ccc(Cl)cc12 | 3
5 | CCn1c(SCC(N)=O)nc2sc3c(c2c1=O)CCCC3 | 1 (active)
6 | C/C(=N\NC(=S)NCCc1ccccc1)c1ccc(C)cc1 | 0
7 | CCn1nc(C(=O)OCC(=O)N2CCc3ccccc32)c2ccccc2c1=O | -1 (active)
8 | CN(C)S(=O)(=O)c1cccc(NC(=O)Cc2ccc(Cl)cc2)c1 | 0
9 | CCc1cccc(NC(=O)CCSCCC(=O)Nc2cccc(CC)c2)c1 | 0
10 | CCOC(=O)c1cccc(-n2c(C)cc(C=O)c2C)c1 | 0
11 | O=C1CC(c2ccco2)Sc2nc3ccccc3n21 (stereo not drawn) | 0
12 | COc1cc(Cl)cc2c1Sc1ccccc1/C2=C/CCN(C)C | 0
13 | CNC(=S)N/N=C(\C)c1ccc(C)c(C)c1 | 0.5
14 | COCCn1c(=S)[nH]c2cc(C(=O)N3CCN(c4ccc(F)cc4)CC3)ccc2c1=O | 0
15 | CC(=O)c1cccc(NC(=S)NC(=O)c2cccc(C)c2)c1 | 0.5
16 | COc1ccc2nc(NC(=S)N(C)C)sc2c1 | 1 (active)
17 | Nc1c(C(O)(C(F)(F)F)C(F)(F)F)ccc2ccccc12 | 0
18 | COC(=O)c1sccc1NC(=O)CSc1ccccc1NS(=O)(=O)c1ccc(Cl)cc1 | 0.5
19 | O=C(NCCSCc1ccco1)Nc1cccc(Cl)c1 | 0
20 | O=C(O)CCC(=O)NC1CCCCCCC1 | 0
21 | Cc1ccc(C(=O)NNC(=S)Nc2cccc3ccccc23)s1 | 1 (active)
22 | Cc1ccc(C(=O)NC(=S)Nc2ccccc2C(F)(F)F)cc1C | 1 (active)

Row | Structure (SMILES) | manual score
23 | CCOC(=O)c1cc(NC(=O)SCC(=O)O)c(C)nc1C | 0
24 | CCOC(=O)c1c(NC(=S)Nc2ccccc2)sc2c1CCCCC2 | 1 (active)
25 | Cc1ccc(/C=N/n2c(-c3cccs3)n[nH]c2=S)cc1 | 1 (active)
26 | Cc1sc2c(c1C)CN(C1CC(C)(C)NC(C)(C)C1)CN2C(=O)c1ccco1 | 0
27 | CCN(CC)c1ccc(C(=O)NC(=S)N2CCN(Cc3ccc4c(c3)OCO4)CC2)cc1 | 1 (active)
28 | O=C(NC(=S)Nc1nc2c(s1)CCCC2)c1ccccc1 | 0
29 | Cc1cccc(S(=O)(=O)NC(Cc2c[nH]c3ccccc23)C(=O)O)c1 (stereo not drawn) | 0
30 | C=CCn1c(=S)[nH]c2ccccc2c1=O | 1 (active)
31 | Cc1cc(C(=O)CSc2n[nH]c(N)n2)c(C)n1-c1cc(F)ccc1F | 0
32 | O=C(c1ccccc1)N1CCCc2ccccc21 | 0
33 | O=C(Cc1csc(Nc2nc(=S)[nH]c3ccccc23)n1)NCc1ccccc1Cl | 0
34 | COC(=O)Cn1c(CN2CCc3ccccc3C2)nc2c1c(=O)n(C)c(=O)n2C | 0
35 | CCc1nc2cc(Cl)c(Cl)cc2[nH]1 | 0
36 | COc1ccc(NC(=S)Nc2ccc(OCc3ccccc3)cc2)cc1OC | 0
37 | CCCCNc1c2c3c(cccc3n(C)c1=O)C(=O)c1ccccc1-2 | 3
38 | COc1ccc(N2CCCn3c2nc2c3c(=O)n(Cc3ccccc3F)c(=O)n2C)c(OC)c1 | -1 (active)
39 | COc1cccc(C(=O)NCc2cn3ccsc3n2)c1 | 0
40 | CCOC(=O)C1=NNC(C(=O)c2ccc(OC)cc2)C1c1ccccc1 (stereo not drawn) | 0
41 | Cc1cccc(OCC(=O)NC(=S)N2CCCc3ccccc32)c1 | 1 (active)
42 | CC(C)(C)C1CCC2(CC1)Nc1cccc3cccc(c13)N2 | 0
43 | COc1cccc(NC(=O)CSc2nnc(-c3ccoc3C)n2-c2ccccc2)c1 | 0
44 | S=C1CCSc2ccc(Cl)cc2N1 | 1 (active)

Row | Structure (SMILES) | manual score
45 | Oc1[nH]c2ccccc2c1N=Nc1nc2ccccc2s1 | 1 (active)
46 | CC12CCC(C(=O)N(CSC(=S)N/N=C\c3ccccc3Cl)C1=O)C2(C)C (stereo not drawn) | 1 (active)
47 | CCCN1C(=O)/C(=C/c2ccc(N3CCCC3)c(C)c2)NC1=S | 3
48 | CCCN(CCC)C(=S)NC(=O)c1ccc(Cl)cc1Cl | 1 (active)
49 | COc1ccccc1-n1cnnc1SCC(=O)c1cc(C)n(Cc2cccs2)c1C | 0
50 | CCn1c(=O)c(C(=O)NCCCO)c(O)c2ccccc21 | 0
51 | O=C(C1CCCN1S(=O)(=O)c1cccc2cccnc12)N1CCn2c1nc1ccccc12 (stereo not drawn) | 0
52 | Cc1sc2ncnc(N(C)Cc3cccs3)c2c1C | -1 (active)
53 | Cc1ccccc1C(=O)NNC(=S)NC(=O)c1ccc(Cl)cc1Cl | 1 (active)
54 | N#C/C(=C/c1ccc(N2CCOCC2)o1)c1nc2ccccc2[nH]1 | 3
55 | CCOC(=O)C1=C(C)NC2=C(C(=O)CC(c3ccc(OC)c(OC)c3)C2)C1c1ccc(C)o1 (stereo not drawn) | 0
56 | COc1ccc(OC)c(C2C(C(=O)c3cc4ccccc4o3)=C(O)C(=O)N2c2cc(C)on2)c1 (stereo not drawn) | -1 (active)
57 | COc1c2occc2c(OC)c2c(=O)cc(C(F)(F)F)oc12 | 0
58 | CCCCn1c(=S)[nH]c2c(oc3ccc(Cl)cc32)c1=O | 1 (active)
59 | COc1ccc(-n2c(=S)[nH]c3ccccc32)cc1 | 1 (active)
60 | O=C(NC(=S)N1CCN(c2ccc(C(F)(F)F)cc2[N+](=O)[O-])CC1)c1cccs1 | 1 (active)
61 | CNC(=S)N/N=C/c1ccc(C(C)C)cc1 | 1 (active)
62 | Cc1ccc(N2C=Nc3ccc(C)c4nc(C)cc2c34)cc1 | -1 (active)
63 | COC(=O)CSc1nc2ncccc2[nH]1 | 0
64 | COc1ccc(C(=O)Nc2ccc(S(=O)(=O)NCc3ccco3)cc2)cc1OC | -0.5
65 | O=c1[nH]c2ccccc2n1CCC1CCCCC1 | 0
66 | CSc1nc2ccccc2cc1/C=C(\C#N)c1cccc(C)c1 | 0

Row | Structure (SMILES) | manual score
67 | COCCCN1C(=O)C(=O)/C(=C(/O)c2ccc(C)cc2)C1c1ccccc1 (stereo not drawn) | -1 (active)
68 | S=C(Nc1cccc(Br)c1)c1ccccc1 | 0
69 | Cc1cccc(N=C2NC(=O)/C(=C/C=C/c3ccco3)S2)c1C | 1 (active)
70 | O=C(NC(=S)N1CCCc2ccccc21)c1ccc(Br)cc1 | 1 (active)
71 | NC1=NC2(CCCCC2)n2c(nc3ccccc32)N1 | 0
72 | Cc1nn(CC(=O)Nc2ccc(Cl)c(S(=O)(=O)N(C)C)c2)c(C)c1[N+](=O)[O-] | 0
73 | CC(C)CNC(=S)NC(=O)c1ccc(Cl)cc1Cl | 1 (active)
74 | CCCCn1c(N)c(C(=S)NC(=O)CC(C)C)c(=O)n(C)c1=O | 1 (active)
75 | CCCCCn1nc(-c2ccccc2)c2nc3ccccc3nc21 | 3
76 | CCCCN(CCCC)C(=S)NC(=O)c1ccccc1Cl | 1 (active)
77 | FC(F)(F)c1cnc(NNC(=S)Nc2ccccc2Cl)c(Cl)c1 | 1 (active)
78 | CCC(C)(C)NC(=O)C(c1ccc(F)cc1)N(Cc1ccco1)C(=O)c1cnccn1 (stereo not drawn) | 0
79 | Cc1occc1C(=O)Nc1cccc(C(F)(F)F)c1 | 0
80 | O=C(/C=C/c1ccccc1)c1cc(Br)ccc(=O)c1O | 1 (active)
81 | CN1CCN(CC(=O)N2c3ccccc3C(C)(c3ccc(Cl)cc3)CC2(C)C)CC1 (stereo not drawn) | 0
82 | Cc1cccc(C(=O)NC(=S)Nc2ccccc2C(F)(F)F)c1 | 1 (active)
83 | Cc1ccc(NC(=O)CSc2nnc(CCNC(=O)OC(C)(C)C)o2)c(C)c1 | 0
84 | COc1ccc(-c2nnc(Nc3nc4c(OC)cccc4s3)o2)cc1 | 1 (active)
85 | CNC(=S)SCCOc1ccc(C)cc1 | 3
86 | CCn1cc(C(=O)N2CC=C(c3ccccc3)CC2)c(=O)c2ccc(C)nc21 | -0.5
87 | O=C(N/N=C\c1cc(Br)c(Br)o1)c1cncc(Br)c1 | 1 (active)
88 | Cc1ccc(NC(=S)c2nc3ccccc3[nH]2)c(C)c1 | 1 (active)

Row | Structure (SMILES) | manual score
89 | CC1=C(n2nnc3ccccc32)C(c2ccccc2)C(C#N)=C(N)O1 (stereo not drawn) | 0
90 | CCCn1nnc(NC(=O)COc2ccc(C3CCCCC3)cc2)n1 | 0
91 | Cc1ccc2nsnc2c1S(=O)(=O)Nc1cccc2nsnc12 | 1 (active)
92 | COc1cc(OC)c(NC(=O)CCNC(=O)Cn2cnc3ccccc3c2=O)cc1Cl | 0
93 | CCCCN(Cc1ccccc1)S(=O)(=O)c1ccc2[nH]c(=O)oc2c1 | 0
94 | O=c1c2ccccc2[nH]c(=S)n1CCN1CCN(Cc2ccccc2)CC1 | 1 (active)
95 | COc1ccc2cc(Br)ccc2c1CC(=O)NC1CC(C)(C)NC(C)(C)C1 | 0
96 | Cc1ccc(NC(=S)c2nc3ccccc3[nH]2)cc1 | 1 (active)
97 | COC(=O)c1cc(CSc2nc3ccc(C)cc3[nH]2)oc1C | -1 (active)
98 | Cc1cc(-c2n[nH]c(=S)n2/N=C/c2ccc(Br)s2)n[nH]1 | 1 (active)
99 | Cn1c(=O)c(NCCc2ccccc2)c2c3c(cccc31)C(=O)c1ccccc1-2 | 3
100 | CCCC(=O)Nc1ccc(NC(=O)C2CC2)cn1 | 0
101 | Cc1ccc(N2CC(C(=O)N/N=C/c3sccc3C)CC2=O)cc1 (stereo not drawn) | 0
102 | CCC1(C)Cc2c(sc3c2c(=O)n(C)c2nnc(SCc4ccc5c(c4)OCO5)n32)CO1 (stereo not drawn) | 0
103 | COc1cccc(C(=O)NC(=S)Nc2ccc([N+](=O)[O-])cc2C)c1 | 1 (active)
104 | O=C1c2cccc3c(O)ccc(c23)C(=O)N1Cc1ccccc1 | 3
105 | COc1cc(C(=O)NC2CC3CCCC(C2)N3CC(=O)Nc2ccccc2)cc(OC)c1OC (stereo not drawn) | -1 (active)
106 | COC(=O)c1ccc(NC(=S)NC(=O)c2c(Cl)cnn2C)cc1 | 1 (active)
107 | COc1ccc(C(=O)N2C(=S)NC(=O)/C2=C\c2ccc(C)cc2)cc1 | 0.5
108 | COc1ccc(-c2c3c([nH]c(=S)c2C#N)CCC3)cc1 | 1 (active)
